Assay results taken from PubChem BioAssay (NCI).
Several values for one entry are separate records, joined by “and”; a condition that tells them apart may be missing. Identical values can stand only once. Compounds without any hit were thinned out: in the full panel of roughly 83,000, 20% have a hit.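 48-hour exposure, single concentration, 96-well plates; percent growth endpoint where 0 means no net growth. Active: below 10.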 Activity calls are given as the source filed them.

How the values were obtained:
Assay in all cases: NCI-60 one-dose screen, 48 h (100 = growth as untreated, 0 = no growth, -100 = all killed)
Details in all cases: 10 µM unless noted
SR leukemia = tested on: SR leukemia
RPMI-8226 leukemia = tested on: RPMI-8226 leukemia
OVCAR-8 ovarian = tested on: OVCAR-8 ovarian
OVCAR-5 ovarian = tested on: OVCAR-5 ovarian
OVCAR-4 ovarian = tested on: OVCAR-4 ovarian
SK-OV-3 ovarian = tested on: SK-OV-3 ovarian
IGROV1 ovarian = tested on: IGROV1 ovarian
OVCAR-3 ovarian = tested on: OVCAR-3 ovarian
HS 578T breast = tested on: HS 578T breast
NCI/ADR-RES ovarian = tested on: NCI/ADR-RES ovarian
T-47D breast = tested on: T-47D breast
BT-549 breast = tested on: BT-549 breast
MDA-MB-435 melanoma = tested on: MDA-MB-435 melanoma
SW-620 colon = tested on: SW-620 colon
MCF7 breast = tested on: MCF7 breast
HCT-116 colon = tested on: HCT-116 colon
HCC-2998 colon = tested on: HCC-2998 colon
KM12 colon = tested on: KM12 colon

Row | Compound | growth (SR leukemia) | growth (RPMI-8226 leukemia) | growth (OVCAR-8 ovarian) | growth (OVCAR-5 ovarian) | growth (OVCAR-4 ovarian) | growth (SK-OV-3 ovarian) | growth (IGROV1 ovarian) | growth (OVCAR-3 ovarian) | growth (HS 578T breast) | growth (NCI/ADR-RES ovarian) | growth (T-47D breast) | growth (BT-549 breast) | growth (MDA-MB-435 melanoma) | growth (SW-620 colon) | growth (MCF7 breast) | growth (HCT-116 colon) | growth (HCC-2998 colon) | growth (KM12 colon)
1 | COc1ccc(NC(=O)Nc2ccccc2CNc2nc(Nc3ccc(OCCN4CCCC4)cc3)ncc2Cl)cc1 | 11.6% (inactive) | -18.5% (active) | -18.2% (active) | 21.1% (inactive) | -74.3% (active) | 58.5% (inactive) | 24.3% (inactive) | -83.8% (active) | -67.7% (active) | 6.48% (active) | 27.2% (inactive) | 32% (inactive) | -70.9% (active) | 2.1% (active) | -60.5% (active) | -20.1% (active) | 16.3% (inactive) | 0.945% (active)
2 | COc1ccc(C(=O)c2ccc(OC)c(OC)c2OC)cc1 | 43.5% (inactive) and 8.36% (active) | 35.3% (inactive) and 27.4% (inactive) | 41.8% (inactive) and 47.4% (inactive) | 83.1% (inactive) and 49.9% (inactive) | 82.8% (inactive) and 42.8% (inactive) | 18% (inactive) and 3.38% (active) | 25.7% (inactive) and 11.9% (inactive) | -22.8% (active) and -39.4% (active) | -9.55% (active) and -14.2% (active) | 18.5% (inactive) and -13.9% (active) | 44.5% (inactive) and 36.2% (inactive) | 71.9% (inactive) and 50% (inactive) | -14.6% (active) and -29.5% (active) | 15.6% (inactive) and 11.8% (inactive) | 25.4% (inactive) and 16.5% (inactive) | 30.5% (inactive) and 26.3% (inactive) | 57.3% (inactive) and 45.6% (inactive) | 29.5% (inactive) and 24.7% (inactive)
3 | COc1ccc(/C=N\Nc2nc(SCC(C)C)nc(-c3ccc(OC)cc3)c2C#N)cc1 | 50.3% (inactive) | 54.6% (inactive) | 39.2% (inactive) | 55.5% (inactive) | -60.3% (active) | -16.6% (active) | -16.3% (active) | 9.64% (active) | 8.52% (active) | 42.2% (inactive) | 16.2% (inactive) | 110% (inactive) | 68.5% (inactive) | 51% (inactive) | 59.3% (inactive) | 2.29% (active) | 64.2% (inactive) | 62.6% (inactive)
4 | COc1cc(OC)cc(-c2ccc(-c3ccc(C(=N)N)cn3)s2)c1 | 6.61% (active) | -1.98% (active) | 17.8% (inactive) | 89.8% (inactive) | 28.4% (inactive) | 82.2% (inactive) | 78.4% (inactive) | 5.54% (active) | 84.9% (inactive) | 95.4% (inactive) | 96.7% (inactive) | 95.1% (inactive) | 82.5% (inactive) | 5.08% (active) | 13% (inactive) | -12.6% (active) | 56.1% (inactive) | 40.7% (inactive)
5 | CN1C(=O)N(C)C2(c3ccccc3)N(CC(=O)Nc3ccccc3O)C(=O)NC12c1ccccc1 (stereo not given) | 112% (inactive) | 106% (inactive) | 102% (inactive) | 104% (inactive) | 99.3% (inactive) | 100% (inactive) | 101% (inactive) | 103% (inactive) | 105% (inactive) | 99.8% (inactive) | 98.5% (inactive) | 104% (inactive) | 106% (inactive) | 97.4% (inactive) | 101% (inactive) | 98.3% (inactive) | 118% (inactive) | 105% (inactive)
6 | CCCCC(NC(=O)CN1C(=O)/C(=C/C(C)=C/c2ccccc2)SC1=S)C(=O)O (stereo not given) | 115% (inactive) | 115% (inactive) | 102% (inactive) | 101% (inactive) | 101% (inactive) | 105% (inactive) | 102% (inactive) | 112% (inactive) | 102% (inactive) | 98% (inactive) | 105% (inactive) | 112% (inactive) | 104% (inactive) | 94.6% (inactive) | 93.3% (inactive) | 98.5% (inactive) | 110% (inactive) | 102% (inactive)
7 | O=C(/C=C\c1ccc(Cl)c(Cl)c1)c1ccccc1 | 13.1% (inactive) and 106% (inactive) | -27.3% (active) and 89.4% (inactive) | 79.2% (inactive) and 98.9% (inactive) | 93.7% (inactive) and 106% (inactive) | 88.3% (inactive) | 101% (inactive) and 96.4% (inactive) | 92.7% (inactive) and 82.4% (inactive) | 93.6% (inactive) and 98% (inactive) | 111% (inactive) | 99.1% (inactive) and 105% (inactive) | 77.4% (inactive) and 86.9% (inactive) | 103% (inactive) | 70.5% (inactive) and 100% (inactive) | 31.9% (inactive) and 95.1% (inactive) | 18.8% (inactive) and 28.2% (inactive) | 22.7% (inactive) and 62.1% (inactive) | 95.2% (inactive) and 104% (inactive) | 96.6% (inactive)
8 | CCCN1C(=O)/C(=c2\sc3n(c2=O)C2C(NN=3)N(CC)C(=O)N2CC)c2ccccc21 (stereo not given) | 17% (inactive) | 21.9% (inactive) | 7.65% (active) | 27.5% (inactive) | 48.8% (inactive) | 43.7% (inactive) | 16% (inactive) | 12.4% (inactive) | 16.8% (inactive) | 0.109% (active) | 27.8% (inactive) | 20.8% (inactive) | -21.2% (active) | 24.9% (inactive) | 9.94% (active) | 7.6% (active) | 15.5% (inactive) | 20% (inactive)
9 | CN1CCN(Cc2ccc(NC(=O)c3nc4ccc5[nH]ncc5c4c4c3CCCC4)cc2C(F)(F)F)CC1 | -49.8% (active) | -36.2% (active) | -73.8% (active) | 37.1% (inactive) | -39.7% (active) | 37% (inactive) | -65.5% (active) | -80.3% (active) | -35.4% (active) | -35.3% (active) | -69.3% (active) | -78.5% (active) | -82.6% (active) | -60% (active) | -68.5% (active) | -90.4% (active) | -80.7% (active) | -73.4% (active)
10 | N=c1c2c(-c3ccccc3)c(-c3ccccc3)oc2ncn1NC(=O)c1cccnc1 | 77.7% (inactive) | 97.5% (inactive) | 97.7% (inactive) | 109% (inactive) | 101% (inactive) | 99.2% (inactive) | 95.7% (inactive) | 111% (inactive) | 103% (inactive) | 107% (inactive) | 96.2% (inactive) | 103% (inactive) | 104% (inactive) | 106% (inactive) | 98.5% (inactive) | 96.1% (inactive) | 118% (inactive) | 95.6% (inactive)
11 | O=C(/C=C/C12c3ccccc3C(c3ccccc31)C1C(=O)NC(=O)C12)c1ccncc1 (stereo not given) | 1.11% (active) | -29.6% (active) | 1.79% (active) | 13.7% (inactive) | 31.8% (inactive) | 71.8% (inactive) | 9.72% (active) | 4.84% (active) | 38% (inactive) | 23.9% (inactive) | -4.38% (active) | 15.7% (inactive) | 9.93% (active) | 13.4% (inactive) | 3.34% (active) | -16.5% (active) | 88.2% (inactive) | 7.72% (active)
12 | COc1ccc2c(c1)CC[C@@H]1[C@@H]2CC[C@]2(C)C3C(=CCC4C(=O)N(c5ccccc5)C(=O)C43)C[C@@H]12 (stereo not given in full) | 99.1% (inactive) | 61.2% (inactive) | 86.2% (inactive) | 75.7% (inactive) | 78.8% (inactive) | 103% (inactive) | 113% (inactive) | 87.3% (inactive) | 97.6% (inactive) | 85.8% (inactive) | 99.6% (inactive) | 110% (inactive) | 86.4% (inactive) | 90.6% (inactive) | 111% (inactive) | 66.9% (inactive) | 93.6% (inactive) | 93.6% (inactive)
13 | COc1ccc(/C=C/C(=O)c2cc3c(N)c(C(=O)Nc4ccccc4Cl)sc3nc2C)cc1 | 53.1% (inactive) | 53% (inactive) | 40.3% (inactive) | 79% (inactive) | -13% (active) | 58.5% (inactive) | 26.9% (inactive) | 21.1% (inactive) | 10.3% (inactive) | 42.9% (inactive) | 30.3% (inactive) | 59% (inactive) | -61.6% (active) | 48.1% (inactive) | 17.2% (inactive) | 59% (inactive) | 51.3% (inactive) | 51.6% (inactive)
14 | CN(C)CCN1C(=O)c2c(c3c4ccccc4n4c3c3c2c2ccccc2n3C2CC(O)C(O)C4(C)O2)C1=O (stereo not given) | 5.57% (active) | 18.5% (inactive) | 25.3% (inactive) | 55.6% (inactive) | 29.3% (inactive) | 25.3% (inactive) | 16.5% (inactive) | 41.4% (inactive) | 41.7% (inactive) | 54.5% (inactive) | 30.1% (inactive) | 62.9% (inactive) | 32.1% (inactive) | 18.5% (inactive) | 6.41% (active) | 22.4% (inactive) | 26.4% (inactive) | 34.2% (inactive)
15 | COc1nc2ccc(C)cc2cc1/C=[N+](\[O-])c1ccccc1 | 39.9% (inactive) | 69.1% (inactive) | 95.3% (inactive) | 92.6% (inactive) | 83.7% (inactive) | 79.9% (inactive) | 75.2% (inactive) | 96.6% (inactive) | 91% (inactive) | 81.1% (inactive) | 66.5% (inactive) | 95.8% (inactive) | 96.9% (inactive) | 49.9% (inactive) | 58.6% (inactive) | 15.1% (inactive) | 98.2% (inactive) | 90.5% (inactive)
